# RMI-FANCM inh: inhibitors of human RMI core complex binding to FANCM MM2 | 70,000 tested, 0.58% active | Fluorescence polarization, RMI core complex with F-MM2 peptide; hits give low values | FP signal (polarization) at 33 µM | AID 1159607; in the data active means FP signal below about 40
# Active calls of the source: *; ! = a repeat was not active. This excerpt belongs to a sample that is enriched for hits.
SMILES,RMI-FANCM inh
CC1(C)C2CC(=O)[C@]3(C)C(CC[C@@]4(C)[C@H](c5ccoc5)OC(=O)[C@H]5O[C@]543)[C@@]2(C)C=C[C@@H]1O (stereo partly specified),59
CCN(CC)C(=O)N[C@@H]1C=C2c3cccc4[nH]cc(c34)C[C@H]2N(C)C1,47
N[C@@H](CCl)C(=O)O,52
CC1=NCCc2c1[nH]c1cc(O)ccc21,64
Cc1ccc(S(=O)(=O)NCCC(=O)Nc2ccc(Br)cc2C(=O)c2ccccc2)cc1,62
C=CCN1CC[C@]23c4c5ccc(O)c4O[C@@H]2/C(=N\N=C2\CC[C@@]4(O)C6Cc7ccc(O)c8c7[C@@]4(CCN6CC=C)[C@@H]2O8)CC[C@@]3(O)C1C5,50
CCOC(=O)c1ccc(NC(=O)c2cccn(Cc3cccc([N+](=O)[O-])c3)c2=O)cc1,53
O=c1c2ccccc2[nH]c(=S)n1-c1ccc(C(F)(F)F)cc1,69
Cc1[nH]c2ccc(O)cc2c1CCN,49
CC(C)=CCCC1(C)C=Cc2c(O)c3c(c(CC=C(C)C)c2O1)OC12C(=CC4CC1C(C)(C)OC2(C/C=C(/C)C(=O)O)C4=O)C3=O (stereo unspecified),56
O=S(=O)(c1ccccc1)N1CCOC12CCNCC2,66
O=C1c2ccccc2C(=O)c2ccccc21,58
NCCc1cc(O)c(O)cc1O,59
CC(N)Cc1ccc(O)cc1 (stereo unspecified),63
CCOC(=O)c1c(C)n(Cc2ccccc2)c2ccc(OCC(O)CN3CCCCCC3)cc12 (stereo unspecified),85
CN(C(=O)c1ccc2nonc2c1)c1ccc(Cl)cc1C(=O)c1ccccc1,53
C[C@@H]1C(=O)O[C@H]2[C@H]1CC[C@@]1(C)C=CC(=O)[C@@]3(C)O[C@@]213,31*!
CC(C)=CCCC1(C)C=Cc2c(O)c3c(c(CC=C(C)C)c2O1)OC12C(=CC4CC1C(C)(C)OC2(C/C=C(/C)C(=O)O)C4O)C3=O (stereo unspecified),54
O=C(Cl)OC1CCS(=O)(=O)C1 (stereo unspecified),61
CC(Cc1ccc(O)cc1)NCC(O)c1cc(O)cc(O)c1 (stereo unspecified),-13*!
CCOP(=S)(NNc1cccc(C(F)(F)F)c1)OCC,61
COc1c(CC=C(C)C)c2c(c3oc(=O)c(-c4ccc(O)cc4)c(O)c13)C=CC(C)(C)O2,13*
COC(=O)[C@]1(C)CC[C@]2(C)CC[C@]3(C)C4=CCc5c(cc(O)c(O)c5C)[C@]4(C)CC[C@@]3(C)C2C1 (stereo partly specified),13*
COc1cc2c(cc1OC)[C@@H]1C(=O)c3ccc(OC)c(CC=C(C)C)c3O[C@@H]1CO2,29*
O=C1C=CC(=O)c2c(O)cccc21,-18*
CN(C)CCN(C(=O)COc1ccccc1)c1nc2cc3c(cc2s1)OCCO3,75
N#CC(c1c[nH]c2ccccc12)N1CCCCC1 (stereo unspecified),63
O=C(NCCN1CCN(c2ccccc2)CC1)c1ccc(F)cc1,64
Cc1ccc2c(CC(=O)N3CCN(C(c4ccccc4)c4ccccc4)CC3)cc(=O)oc2c1,68
CCOc1cccc2sc(N3CCNCC3)nc12,72
